The source of these data is PubChem BioAssay (Tox21).

Results filed as inconclusive are left out. Values without a mark were called inactive. Calls of active or inactive are those of the source. Calls follow the shape of the dose curve; as a rule, active = well fitted activation curve with a large enough effect in the repeat runs; inconclusive = weak or mixed curves; inactive = no such curve, though single readings can be large or run the other way.
% is scaled to controls: 0 for no effect and ±100 for the full control effect; potency is read from the fitted curve at half-maximal effect.

Chain of Nuclear receptor subfamily 1 group I member 2 (Homo sapiens) (O75469 whole entry, looked up): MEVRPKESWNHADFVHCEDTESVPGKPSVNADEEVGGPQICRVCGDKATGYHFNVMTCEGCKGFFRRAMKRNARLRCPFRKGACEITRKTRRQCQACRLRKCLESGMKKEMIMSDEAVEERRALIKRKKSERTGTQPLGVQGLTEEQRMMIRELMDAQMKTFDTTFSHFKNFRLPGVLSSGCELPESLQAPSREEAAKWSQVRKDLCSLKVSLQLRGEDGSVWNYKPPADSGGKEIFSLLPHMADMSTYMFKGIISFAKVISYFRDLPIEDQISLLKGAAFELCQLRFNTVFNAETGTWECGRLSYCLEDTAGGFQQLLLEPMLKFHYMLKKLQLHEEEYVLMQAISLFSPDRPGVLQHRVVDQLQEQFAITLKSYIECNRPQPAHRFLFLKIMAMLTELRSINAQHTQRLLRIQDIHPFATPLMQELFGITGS

This test concerns the target Nuclear receptor subfamily 1 group I member 2 (Homo sapiens) (UniProt O75469). Nature of the test: Human pregnane X receptor (PXR) small molecule agonists, qHTS assay (AID 1346982). Also: nearly all actives have a fitted effect of over 35% in size. Conditions: PXR-Luc HepG2, CYP3A4 luciferase reporter, 24 h; series mostly up to 92.4 µM; activation: at the top concentration. An excerpt: National Center for Advancing Translational Sciences [NCATS]
NIH Chemical Genomics Center [NCGC]
U.S. Environmental Protection Agency [EPA]
National Institutes of Environmental Health Sciences [NIEHS]
National Toxicology Program [NTP]
The human pregnane X receptor (hPXR) regulates the expression of several drug metabolizing enzymes and induction of these proteins is a major mechanism for developing drug resistance in cancer. One such key enzyme catalyzing the drug metabolism is cytochrome P450 3A4 (CYP3A4). Changes in CYP3A4 expression affect drug metabolism, thereby reducing the therapeutic efficacy and altering toxicological response to a drug and which finally causes adverse drug interaction. To screen Tox21 libraries for compounds that activate hPXR-mediated CYP3A4 gene expression, PXR-Luc HepG2 cells were used.
PXR-Luc HepG2 cells were dispensed at 2,000 per well in 5uL of assay medium containing 5% charcoal-stripped FBS into white solid bottom 1536-well plates (Corning Life Sciences, Corning, NY) using a Multidrop Combi (Thermo Scientific, Waltham, MA) dispenser. The assay plates were incubated at 37 C and 5% CO2 for 5hr, and then 23nL of compounds dissolved in DMSO and positive control were transferred using a Pintool station (Wako, San Diego, CA). The assay plates were incubated at 37C and 5% CO2 for 24hr. For luciferase read, 4uL of ONE-Glo reagent (Promega Corporation, Madison, WI) was added to each well of the assay plates using Flying Reagent Dispenser (FRD, Aurora Discovery, San Diego, CA) and incubated the assay plates at room temperature for 30min. The luminescence signal was quantified using a ViewLux plate reader (Perkin Elmer, Shelton, CT).
Turning to `CC(C)NCC(O)c1cc(O)cc(O)c1` (stereo not given), the “activation” value was -0.599% [at 42.5 µM].
As for `COCCOCCOCCOCCOC`, the “activation” value was -3.45%.
As to `NC(=S)N/N=C/c1cccnc1`, the “activation” value was 0.431% [at 42.5 µM].
Take `CC[C@H](C)[C@@H](C(=O)O)n1sc2ccccc2c1=O`: the “activation” value is 0.27%.
As to `Oc1ccc(O)c2c(O)cccc12`, the “activation” value is -1.4%.
In the case of `CC(=O)Nc1ccc(/C=N/NC(N)=S)cc1`, the “activation” value is 13% [at 42.5 µM].
Consider `CCCCC(CC)(CO)CO`, for which the “activation” value is -2.27%.
On to `c1ccc(-c2nc[nH]c2-c2ccccc2)cc1`, for which the “activation” value is 19.2% [at 42.5 µM].
Take `O=C(O)COC(=O)Cc1ccccc1Nc1c(Cl)cccc1Cl`: the “activation” value was 28.4% [at 42.5 µM].
Still for that read-out and setting: with `CCN1CCC[C@H]1CNC(=O)c1c(OC)ccc(Br)c1OC` the figure was 9.25% [at 42.5 µM].
Consider `Oc1ccc(Sc2ccc(O)cc2)cc1`, for which the Potency was 51 µM (active).
The same measure, in the same setting: with `CCOc1ccc2[nH]cc(C(=O)NCc3ccccc3)c(=O)c2n1` the figure was 19.3 µM (active).
In the case of `Cc1cc(NC(=O)C(=O)O)cc(C)c1Oc1ccc(O)c2c1CCC2`, the “activation” value was 0.0763%.
Regarding `CC(=O)OC/C=C/c1ccccc1`, the “activation” value is 9.74%.
Same read-out and setting: with `CC(C)NCC(O)COc1ccc(CC(N)=O)cc1` (stereo not given) the figure was 15.9%; with `CCCCCCCCCCCCCCCBr`, 10.1% [at 42.5 µM]; with `CN1CCC[C@@H]1c1cccnc1`, -2.52% [at 42.5 µM].
As for `c1ccc(OCc2ccc(CCCN3CCOCC3)cc2)cc1`, the Potency is 2.37 µM (active).
On to `CC(C)(C)C1CCCCC1O` (stereo not given), for which the “activation” value was 5.7%.
Take `O=C(O)Cc1sc(-c2ccccc2)nc1-c1ccc(Cl)cc1`: the “activation” value was 4.2% [at 42.5 µM].
Still for that read-out and setting: with `CN1CCC(=C2c3ccccc3C=Cc3ccccc32)CC1` the figure was 5.54% [at 42.5 µM].
`CNS(=O)(=O)Cc1ccc2[nH]cc(CCN(C)C)c2c1`: the “activation” value is 6.03% [at 42.5 µM].
As to `CCCc1ccccc1`, the “activation” value was -16%.
Same read-out and setting: with `CCCCCCCCN(C)C` the figure was -3.3%; with `S=C(S)NCCNC(=S)S`, 16.8%; with `Cc1ccc(C(=O)C(C)CN2CCCCC2)cc1` (stereo not given), 11.6% [at 42.5 µM].
With `N#CCCNCCC#N`, the “activation” value was -20.4%.
Regarding `CC(=O)NCCCS(=O)(=O)O`, the “activation” value is 3.7% [at 42.5 µM].
As to `CN(C(=O)CCCOc1ccc2[nH]c(=O)ccc2c1)C1CCCCC1`, the Potency was 15 µM (active).
In the case of `CC/C(=C\C(=N/O)C(N)=O)C(C)[N+](=O)[O-]` (stereo not given), the “activation” value is 13.5%.
As for `O=C1[C@H](CC[C@H](O)c2ccc(F)cc2)[C@@H](c2ccc(O)cc2)N1c1ccc(F)cc1`, the Potency was 29.8 µM (active).
In the case of `CC(=O)N(O)CCCCCNC(=O)CCC(=O)N(O)CCCCCNC(=O)CCC(=O)N(O)CCCCCN`, the “activation” value is 1.47% [at 42.5 µM].
On to `CCOC(=O)CC(C)C`, for which the “activation” value was 2.59%.
As to `COCCO`, the “activation” value is 1.17%.
For the compound `CC(=O)O[C@H]1C[C@@H]2CC[C@@H]3[C@H](CC[C@@]4(C)[C@H]3C[C@H]([N+]3(C)CCCCC3)[C@@H]4OC(C)=O)[C@@]2(C)C[C@@H]1N1CCCCC1`, the “activation” value was -1.32% [at 42.5 µM].
As to `COc1ccccc1OC(=O)Oc1ccccc1OC`, the “activation” value was 13.7% [at 42.5 µM].
The same measure, in the same setting: with `CCCC[C@H]1CN(CC2CCOCC2)C(=O)OC12CCN(C1(C)CCN(C(=O)c3c(C)ncnc3C)CC1)CC2` the figure was 5.4%.
Turning to `CC(C)(C)c1ccc(OCC2CO2)cc1` (stereo not given), the Potency is 35.1 µM (active).
For the compound `C=CCCCCCC`, the “activation” value was 21.4%.
With `CC(C)c1ccccc1C(C)C`, the “activation” value was 4.42%.
